The record followed here is PubChem BioAssay AID504466 (National Center for Advancing Translational Sciences (NCATS), 2011).

Screen size: about 330,000 compounds; about 4,200 (1.3%) were called active. Not shown: some 6% with an inconclusive outcome. This is one part of a sample in which actives are shown more often than they occur. Values without a mark were called inactive. Calls follow the shape of the dose curve; as a rule, active = well fitted activation curve with a large enough effect; inconclusive = small, poorly fitted or top-dose-only effect; inactive = no such curve, though single readings can be large or run the other way.
Potency is read from the fitted curve at half-maximal effect.

The nature of this assay: qHTS screen for small molecules that induce genotoxicity in human embryonic kidney (HEK293T) cells expressing luciferase-tagged ELG1. Also: nearly all actives have a fitted effect of over 60% in size. As to activity change, positive = activation: % of control where 0% means no effect. The following applies: HEK293T ELG1-luciferase reporter, luminescence, 16 h; series mostly up to 46 µM; activity change, positive = activation: at the top concentration. Put shortly: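 Cells (2,000/well) expressing the ELG1-luciferase fusion are dosed by pin tool and kept 16 hr at 37 °C, 5% CO2. Signal comes from ONE-Glo luciferase reagent after 30 min at room temperature.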
Background: In qHTS, concentration-response curves come from the screen itself.
As for `CCCCC[C@@H]1C=C(C(=O)O)[C@H](c2ccc(C#N)cc2)N1S(=O)(=O)c1ccc(C)cc1`, the “activity change, positive = activation” value is 0.217%.
On the same count and under the same terms, next, `COCCN(CCOC)S(=O)(=O)NC[C@H]1O[C@@H](n2cnc3c(N)ncnc32)[C@H](O)[C@@H]1O`: -3.03%; `Cc1cnc(C(=O)OCC(=O)N2CCc3ccccc32)cn1`: 1.68%.
As for `CC(=O)Oc1ccc2c(c1)C(=O)c1ccccc1C2=O`, the “activity change, positive = activation” value was 18.5%.
With `CCc1nc(Nc2ccc(NC(C)=O)cc2)c2oc3ccccc3c2n1`, the “activity change, positive = activation” value is -0.226%.
In the case of `COc1ccccc1Cc1nc(-c2ccc(C)cc2)no1`, the Potency was 18.4 µM (active).
As for `Cc1ccc(S(=O)(=O)N2CCN(C(=O)COC(=O)CNC(=O)c3ccc(C(C)(C)C)cc3)CC2)c(C)c1`, the “activity change, positive = activation” value is -0.764%.
Still for that read-out and setting: the result for `COc1ccc(-c2sc3ccccc3c2-c2ccc(OCCN3CCOCC3)cc2)cc1` reads -2.58%; that for `O=C(COC(=O)c1cccnc1Cl)Nc1ccc(S(=O)(=O)N2CCOCC2)cc1`, 3.07%.
In the case of `C=CC1=C(C(=O)O)N2C(=O)[C@@H](NC(=O)/C(=N\OCC(=O)O)c3csc(N)n3)[C@H]2SC1`, the “activity change, positive = activation” value is 0.264%.
Same read-out and setting: next, `COc1ccc(-c2noc(CSc3ccc(C)cc3)n2)cc1`: 9.24%; `Cc1cc(NC(=O)c2ccco2)c(=O)n(Cc2c(F)cccc2Cl)c1`: -18.3%.
On the same count and under the same terms, the result for `COc1cccc(-n2c(=S)[nH]c3c(oc4ccccc43)c2=O)c1` reads 11.3%; that for `COC(=O)[C@]1(Cc2ccccc2)N[C@H](CN(C)S(=O)(=O)c2ccc(OC(F)(F)F)cc2)[C@@H]2C(=O)N(Cc3ccccc3)C(=O)[C@@H]21`, -0.754%.
Consider `Cn1ccnc1SCC(=O)Nc1ccc2c(c1)OCCO2`, for which the Potency was 9.2 µM (active).
Turning to `C[C@@H]1C(c2ccc(F)cc2)=NN(c2ccc(Br)cc2)[C@H]1C(=O)N1CCOC1=O`, the “activity change, positive = activation” value was 2.71%.
As for `Cc1cccc2c1N(CCOc1ccccc1)C(=O)C2=O`, the “activity change, positive = activation” value was 5.53%.
On the same count and under the same terms, the result for `Cc1ccc(NC(=O)Cn2cnc3c(OCc4ccccc4)ncnc32)cc1C` reads 3.02%; that for `CC(=O)Nc1ccc(S(=O)(=O)NCCC(=O)N2CCN(c3ccccc3Cl)CC2)cc1`, -2.27%.
On to `CC[C@]12c3[nH]c4cc(CCC(=O)N(C)C)ccc4c3CCN1C(=O)[C@@H](CC(=O)NCCCN(C)C)C[C@@H]2C(=O)N1CCN(C(=O)c2ccco2)CC1`, for which the “activity change, positive = activation” value is -3.3%.
Turning to `COc1cccc(Nc2nc(N)c([N+](=O)[O-])c(NCc3ccco3)n2)c1`, the “activity change, positive = activation” value is -1.09%.
The same measure, in the same setting: the result for `COc1ccc(-c2noc(CCCC(=O)NC3CCCC3)n2)cc1OC` reads -5.32%.
As to `COc1ccccc1NC(=O)c1ccc(C)s1`, the Potency is 11.6 µM (active).
With `CC[C@]12c3[nH]c4cc(CCC(=O)N(C)C)ccc4c3CCN1C(=O)[C@@H](CC(=O)NCC13CC4CC(CC(C4)C1)C3)C[C@@H]2C(=O)N1CCN(C(=O)C2CC2)CC1`, the “activity change, positive = activation” value was -0.833%.
On the same count and under the same terms, the result for `COc1cc(/C=C/C(=O)OCC(=O)NC2CC2)cc(OC)c1OC` reads 1.1%; that for `CC[C@]12c3[nH]c4ccc(OC)cc4c3CCN1C(=O)C(CC(=O)NCc1ccco1)C[C@@H]2C(=O)N1CCN(C(=O)C2CC2)CC1` (stereo partly drawn), 3.89%.
As to `Cc1ccc(NC(=O)CN(C)C(=O)c2ccc(Cl)c(S(=O)(=O)NCc3ccco3)c2)cc1`, the “activity change, positive = activation” value was -2.11%.
As to `O=C(c1ccc(F)cc1)n1c(=S)nc2ccccn21`, the Potency is 0.651 µM (active).
`Cc1ccc(-c2cc(C(=O)N3CCc4ccccc4C3)no2)cc1`: the “activity change, positive = activation” value is 4.79%.
With `Cc1nn(C)cc1/C=N/NC(=O)c1sc2ccccc2c1Cl`, the “activity change, positive = activation” value is 3.94%.
The same measure, in the same setting: next, `CCn1c(SCc2ccccc2)nc2c(c1=O)SCC2`: 4.43%.
On to `C[C@H]1CN([C@@H](C)CO)C(=O)Cc2cc(NS(C)(=O)=O)ccc2O[C@@H]1CN(C)CC1CC1`, for which the “activity change, positive = activation” value was -0.237%.
With `N#CCCN(C(=O)COC(=O)c1ccc2c(c1)OCCO2)c1ccccc1`, the “activity change, positive = activation” value is 0.0128%.
As for `O=C(CN1C(=O)NC2(CCCCCCC2)C1=O)NCc1ccc(F)cc1`, the “activity change, positive = activation” value is 1.1%.
Turning to `COc1ccc(C(=O)NCCSc2ccccc2C)cc1`, the Potency is 4.61 µM (active).
For `O=C(Cn1cnc2ccccc2c1=O)NNC(=O)c1ccccc1F`, the “activity change, positive = activation” value is 0.474%.
For `CCc1c(C)nc2cc(-c3cccs3)[nH]n2c1=O`, the Potency was 20.6 µM (active).
Still for that read-out and setting: the result for `O=C(Nc1ccc2oc(-c3ccc4ccccc4c3)nc2c1)c1cccs1` reads 2.91 µM (active).
As for `CCC(C(=O)OC)n1cnc2c(oc3ccccc32)c1=O` (stereo not drawn), the “activity change, positive = activation” value was 5.09%.
In the case of `O=C(CSCc1ccc(Cl)cc1)N1CCCCC1`, the Potency was 8.91 µM (active).
For `CCOc1ncccc1C(=O)Nc1ccc2c(c1)OCCO2`, the “activity change, positive = activation” value is 9.61%.
In the case of `Cc1noc(C)c1-c1ccc2ncnc(NC(C)c3ccco3)c2c1` (stereo not drawn), the Potency is 16.4 µM (active).
Consider `O=C(Nc1cc(C(F)(F)F)ccc1Cl)c1cc2nc3c(c(C(F)(F)F)n2n1)CCCC3`, for which the Potency was 8.2 µM (active).
As for `COc1ccc2[nH]c3c(c2c1)CCN1C(=O)C(CC(=O)NCc2cccc(C(F)(F)F)c2)C[C@H](C(=O)N2CCOCC2)[C@@]31C` (stereo partly drawn), the “activity change, positive = activation” value was 2.26%.
Consider `CCc1ccc(NC(=O)N2CCN(c3ccccc3)CC2)cc1`, for which the “activity change, positive = activation” value is 2.07%.
On the same count and under the same terms, the result for `Cc1cc([N+](=O)[O-])ccc1NC(=O)C1CCCO1` (stereo not drawn) reads -1.87%; that for `CC(C)C(=O)Nc1ccc2oc(=O)ccc2c1`, 0.29%.
With `CCOC(=O)N1CCN(C(=O)COc2ccc3oc4c(c3c2)CCCC4)CC1`, the “activity change, positive = activation” value was 6.35%.
For `N=c1oc2ccccc2cc1C(=O)NCc1ccccc1`, the “activity change, positive = activation” value is 17.7%.
In the case of `COC(=O)c1sc(NC(=O)c2csc3c2CCCC3)nc1C`, the Potency is 2.59 µM (active).
As for `CC[C@]1(C(=O)OC)[C@H]2C(=O)N(C)C(=O)[C@H]2[C@H]2CN(C)C(=NCc3ccccc3)N21`, the “activity change, positive = activation” value is 4.13%.
For `Cc1ccc(OCCCC(=O)Nc2ccc3c(c2)OCCO3)cc1`, the “activity change, positive = activation” value was 3.35%.
On the same count and under the same terms, the result for `CC(=O)c1sc(N)nc1C` reads 4.58%.
Still for that read-out and setting: the result for `O=C1OC[C@@H]2CCCN2C(=O)[C@H](CC(=O)N(CCO)Cc2ccccc2)C/C=C\CC[C@@H]1Cc1ccc(F)cc1` reads -3.58%; that for `NCCN1CCN2C(=O)CN(C(=O)c3ccccc3)CC12` (stereo not drawn), -1.89%.
As for `Cc1ccc(-n2nc3ccc(NC(=O)/C=C/c4ccco4)cc3n2)cc1C`, the “activity change, positive = activation” value is 19.8%.
The same measure, in the same setting: next, `CCc1c(C)nc2cc(C)[nH]n2c1=O`: -2.38%; `CC(C)C(NC(=O)c1c(F)cccc1F)C(=O)NNC(=O)c1ccccc1` (stereo not drawn): 3.05%.
Regarding `COc1ccc(OC)c(-c2csc(NC(=O)COC(=O)C3CC3)n2)c1`, the “activity change, positive = activation” value was 2.55%.
Consider `Cc1cccc(OCCC(=O)Nc2ccccc2C(N)=O)c1`, for which the “activity change, positive = activation” value was -2.38%.
Turning to `O=C(OCC(=O)N1CCN(C(=O)c2ccco2)CC1)c1c(Cl)cccc1Cl`, the “activity change, positive = activation” value is 1.71%.
With `O=C(COc1ccc(F)cc1Br)NCC1COc2ccccc2O1` (stereo not drawn), the “activity change, positive = activation” value is 0.352%.
For `Cc1ccsc1C(=O)OCC(=O)NCCc1ccccc1`, the “activity change, positive = activation” value was 10.7%.
Same read-out and setting: next, `COc1ccc(S(=O)(=O)N2CCOCC2)cc1NC(=O)CSc1nnc(NC2CC2)s1`: -2.72%.
In the case of `CCN(CC)C(=O)[C@H]1C[C@H](CC(=O)NCC23CC4CC(CC(C4)C2)C3)C(=O)N2CCc3c([nH]c4cc(CCC(=O)N(C)C)ccc34)[C@]12C`, the “activity change, positive = activation” value was -0.656%.
For `COc1cccc(/C=C2\C=C(c3ccc(C)cc3)OC2=O)c1OC(C)=O`, the “activity change, positive = activation” value is 5.23%.
`Cc1ccc(OCCCC(=O)NC(C)c2ccccc2)c(C)c1` (stereo not drawn): the “activity change, positive = activation” value was 0.0144%.
Same read-out and setting: the result for `Cc1nc2ccc(NC(=O)c3cccc(S(=O)(=O)N4CCOCC4)c3)cc2s1` reads -6.82%; that for `CCOc1ccccc1Nc1nnc(SCC(=O)NCC2CCCO2)s1` (stereo not drawn), -2.62%.
Turning to `CN=C(Nc1cccc(S(=O)(=O)N2CCOCC2)c1)c1ccccc1`, the “activity change, positive = activation” value was 0.167%.
As for `COc1cc(OC)cc(C(=O)Nc2ccc(-c3nc4ccccc4o3)c(O)c2)c1`, the “activity change, positive = activation” value is -4.77%.
On the same count and under the same terms, next, `CCC(=O)c1ccc(OCC(=O)OCC(=O)N2CCc3ccccc3C2)cc1`: 4.03%; `COc1ccc2oc(=O)c(C(=O)N3CCCc4ccccc43)cc2c1`: -9.84%.
As for `CC(=O)Nc1ccc(/C=C/C(=O)c2ccccc2)cc1`, the Potency is 16.4 µM (active).
Take `O=C(Nc1ccc(C(=O)O)c(O)c1)c1ccccc1`: the “activity change, positive = activation” value was -0.0454%.
For `COc1ccc(C)cc1Nc1nc(C)nc2c1oc1ccccc12`, the “activity change, positive = activation” value was 0.558%.
On to `COc1ccccc1-c1sc2ccccc2c1C#CC1(O)CCCCC1`, for which the “activity change, positive = activation” value was -0.785%.
The same measure, in the same setting: the result for `CCCc1cc(=O)oc2c(C)c(OCC(=O)NCc3ccccn3)ccc12` reads 0.193% [at 9.26 µM].
Consider `Cc1ccc(-n2cc3ccc([N+](=O)[O-])cc3n2)cc1`, for which the Potency was 2.91 µM (active).
As to `O=c1c2ccccc2ncn1/N=C/c1ccccc1`, the Potency was 3.66 µM (active).
As to `Cc1cccc(C(=O)OCC(=O)Nc2ccc(F)cc2)c1`, the “activity change, positive = activation” value is 8.07%.
As for `COc1cc(SC)ccc1C(=O)Nc1nc(C)cs1`, the Potency was 0.058 µM (active).
With `Cc1cc(N=Nc2ccc3ccccc3c2)ccc1O`, the Potency was 7.3 µM (active).
As for `CNc1nc(Nc2ccc(C)c(Cl)c2)nc(N)c1[N+](=O)[O-]`, the Potency was 10.3 µM (active).
`Cc1ccc2cc(/C=N/Nc3ccc(C(=O)O)cc3)c(Cl)nc2c1`: the Potency was 18.3 µM (active).
Turning to `O=C(CSC(=S)N1CCOCC1)c1cc(Br)cc(Br)c1O`, the “activity change, positive = activation” value is 0.304%.
Consider `Cc1nc2cc(NC(=O)Nc3cccc(F)c3)ccc2n1C`, for which the Potency is 0.92 µM (active).
As for `Cc1nc2ccc(S(=O)(=O)N(C)CC(=O)NC(C)c3ccccc3)cc2s1` (stereo not drawn), the “activity change, positive = activation” value is -0.605%.
Still for that read-out and setting: the result for `CCN(C(=O)CSc1cccc[n+]1[O-])c1ccccc1` reads 11.6%; that for `Nc1ccc(C(=O)NCc2ccccc2)cc1`, 3.4%.
With `CCN1C[C@@H]2[C@@H]3C(=O)N(Cc4ccccc4)C(=O)[C@@H]3[C@](Cc3ccccc3)(C(=O)OC)N2C1=NC1CCCCC1`, the “activity change, positive = activation” value was -3.08%.
Same read-out and setting: next, `COCCn1c(C)cc(C(=O)CN2c3cccc4cccc(c34)S2(=O)=O)c1C`: 6.69%.
On the same count and under the same terms, the result for `COc1cc(/C=C/C(=O)OCC(=O)NCCCc2ccccc2)ccc1O` reads 5.01%.
With `COc1ccccc1OCC(=O)O/N=C(\N)c1ccccn1`, the Potency is 9.2 µM (active).
With `Cc1ccccc1C(=O)Nc1ccccc1Sc1ccccc1`, the “activity change, positive = activation” value was 1.91%.
As for `CC(=O)c1c(C)[nH]c(C(=O)COC(=O)c2cccs2)c1C`, the “activity change, positive = activation” value is 15.1%.
For the molecule `CSc1ccccc1NC(=O)c1cnc2sc(C)cn2c1=O`, the Potency is 3.26 µM (active).
For the molecule `CC(=O)C(CC(=O)N1CCCC1)C(=O)Nc1ccc(Cl)cc1` (stereo not drawn), the “activity change, positive = activation” value was 2.38%.
